The text below walks through data of ChEMBL document CHEMBL5606460, “ASAP - DENV-2 NS2B-NS3 protease fluorescence single point” (2024).

The campaign covered roughly 2,000 compounds. About 110 (5.5%) showed an effect of 50% or more. The sample as a whole holds a higher share of strong results than the screen did.

For the experiment, the target named is Genome polyprotein (dengue virus type 2) (UniProt P29990).
Where [1] appears, read: Thailand/16681/1984, Concentration 25.0 uM, Number of replicates 1.0.

With `CSCC[C@H](NC(=O)OC(C)(C)C)C(=O)N1CCC[C@H]1C(=O)Nc1ccc(CN)cc1`, the inhibition is, setting by setting: (Thailand/16681/1984, Concentration 49.5 uM, Number of replicates 2.0, Standard deviation 0.5873455681071067 %) 0.345%; (Thailand/16681/1984, Concentration 99.01 uM, Number of replicates 2.0, Standard deviation 0.9875045381203101 %) 1.56%; (Thailand/16681/1984, Concentration 198.0 uM, Number of replicates 2.0, Standard deviation 0.49996007837732465 %) 2.5%.

As for `CCc1nc(CNC(=O)[C@]2(c3ccc(F)cc3)CCCNC2)n[nH]1`, the inhibition by setting is: (Thailand/16681/1984, Concentration 49.5 uM, Number of replicates 2.0, Standard deviation 0.49799700461423274 %) -1.23%; (Thailand/16681/1984, Concentration 99.01 uM, Number of replicates 2.0, Standard deviation 0.6482125452450617 %) -1.25%; (Thailand/16681/1984, Concentration 198.0 uM, Number of replicates 2.0, Standard deviation 1.0139545093997464 %) -1.41%.

For `O=Cc1ccc(N2CCC(C(=O)NCc3ccccc3Br)CC2)cc1`, the inhibition under setting [1] turned out to be 12.3%.

For the compound `O=Cc1ccc(N2CCC(C(=O)NCc3ccc4ccccc4n3)CC2)cc1`, the inhibition under setting [1] amounted to 12.8%.

For `Cc1nc(C2CCN(Cc3c[nH]c4ccccc34)CC2)sc1C(=O)O`, the inhibition runs as follows: (Thailand/16681/1984, Concentration 49.5 uM, Number of replicates 2.0, Standard deviation 2.532196482700825 %) -7.37%; (Thailand/16681/1984, Concentration 99.01 uM, Number of replicates 2.0, Standard deviation 0.1962596660766768 %) -5.26%; (Thailand/16681/1984, Concentration 198.0 uM, Number of replicates 2.0, Standard deviation 1.7247831523377455 %) -1.52%.

With `COC(=O)c1cncc(C(=O)Nc2ccncc2C)c1`, the inhibition runs as follows: (Thailand/16681/1984, Concentration 49.5 uM, Number of replicates 2.0, Standard deviation 6.3209660189886 %) 2.4%; (Thailand/16681/1984, Concentration 99.01 uM, Number of replicates 2.0, Standard deviation 0.9582277355643998 %) -1.8%; (Thailand/16681/1984, Concentration 198.0 uM, Number of replicates 2.0, Standard deviation 0.7051109593221626 %) -2.38%.

In the case of `Cc1cc(S(=O)(=O)NCCNC(=O)c2ccc(O)c(NC(=O)c3ccncc3F)c2C)c(C)s1`, the inhibition is, setting by setting: (Thailand/16681/1984, Concentration 49.5 uM, Number of replicates 2.0, Standard deviation 0.0696651159595359 %) -1.95%; (Thailand/16681/1984, Concentration 99.01 uM, Number of replicates 2.0, Standard deviation 0.12517951182523615 %) -1.5%; (Thailand/16681/1984, Concentration 198.0 uM, Number of replicates 2.0, Standard deviation 0.5034395957498385 %) 0.045%.

In the case of `COc1ccc(CN(C)C(=O)C2CCN(c3ccc(C=O)cc3)CC2)c(OC)c1`, under setting [1], the inhibition was 14%.

For `NC(=O)c1c(NC(=O)C2CCN(c3ccc(C=O)cc3)CC2)sc2c1CCCC2`, the inhibition under setting [1] came to 38.6%.

On to `CCn1cc(S(=O)(=O)Nc2ccc(Cl)cc2C(=O)NC)cn1`, for which the inhibition (Thailand/16681/1984, Concentration 49.5 uM, Number of replicates 2.0, Standard deviation 0.5029835247021022 %) is -6.21%.

With `C[C@@H](c1ccccc1)N(C(=O)C1CCN(c2ccc(C=O)cc2)CC1)[C@@H](C)c1ccccc1`, the inhibition under setting [1] turned out to be 15.2%.

Take `CC1(C)Cc2sc(NC(=O)Cc3ccc(S(N)(=O)=O)cc3)c(C#N)c2CN1CC1CCCCC1`: the inhibition came out at 8.25% (Thailand/16681/1984, Concentration 49.5 uM, Number of replicates 2.0, Standard deviation 0.009484052439315419 %); 14.5% (Thailand/16681/1984, Concentration 99.01 uM, Number of replicates 2.0, Standard deviation 0.7150155530159198 %); 23.9% (Thailand/16681/1984, Concentration 198.0 uM, Number of replicates 2.0, Standard deviation 0.2762742778628508 %).

Turning to `Cc1cc(N)cc(CNC(=O)c2ccccc2Cc2cccc3c(CO)cc(C)nc23)c1`, the inhibition reads like this: (Thailand/16681/1984, Concentration 49.95 uM, Number of replicates 2.0, Standard deviation 1.0161746789387547 %) 47.1%; (Thailand/16681/1984, Concentration 99.9 uM, Number of replicates 2.0, Standard deviation 1.7549489162224476 %) 74.7%.

With `Cc1cc(CO)c2cccc(CC(=O)NCc3sccc3C)c2n1`, the inhibition was 44% (Thailand/16681/1984, Concentration 49.95 uM, Number of replicates 2.0, Standard deviation 0.3413314788746907 %) and 63.7% (Thailand/16681/1984, Concentration 99.9 uM, Number of replicates 2.0, Standard deviation 0.321257440691134 %).

In the case of `Cc1cc(CO)c2cccc(Cc3ccccc3C(=O)NCc3sccc3C)c2n1`, the inhibition is, setting by setting: (Thailand/16681/1984, Concentration 49.95 uM, Number of replicates 2.0, Standard deviation 0.661878407993628 %) 1.17%; (Thailand/16681/1984, Concentration 99.9 uM, Number of replicates 2.0, Standard deviation 2.367239112425795 %) 7.83%.

On to `Cc1cc(CO)c2cccc(Cc3ccccc3C(=O)NCc3ccc(C(N)=O)cc3)c2n1`, for which the inhibition (Thailand/16681/1984, Concentration 49.95 uM, Number of replicates 2.0, Standard deviation 0.2888981019288338 %) was 2.07% and the inhibition (Thailand/16681/1984, Concentration 99.9 uM, Number of replicates 2.0, Standard deviation 0.18972386998439544 %) amounted to 5.84%.

On to `Cc1cc(CO)c2cccc(Cc3cccc(C(=O)NCc4sccc4C)c3)c2n1`, for which the inhibition came out at 1.25% (Thailand/16681/1984, Concentration 49.95 uM, Number of replicates 2.0, Standard deviation 0.7466793423372446 %) and 23.8% (Thailand/16681/1984, Concentration 99.9 uM, Number of replicates 2.0, Standard deviation 0.16169689007422708 %).

`Cc1cc(CO)c2cccc(Cc3ccccc3C(=O)NCc3ccc(S(N)(=O)=O)cc3)c2n1`: the inhibition runs as follows: (Thailand/16681/1984, Concentration 49.95 uM, Number of replicates 2.0, Standard deviation 1.5695359944911405 %) 4.94%; (Thailand/16681/1984, Concentration 99.9 uM, Number of replicates 2.0, Standard deviation 2.135114838489864 %) 9.8%.

Take `CC(C)NC(=O)CN1CCN(C(=O)C2CCN(c3ccc(C=O)cc3)CC2)CC1`: the inhibition under setting [1] was found to be 11.2%.

As to `Cc1cn2nnc(C(=O)N3CCC[C@H](c4nc(=O)[nH][nH]4)C3)c2c(=O)[nH]1`, the inhibition is, setting by setting: (Thailand/16681/1984, Concentration 49.5 uM, Number of replicates 2.0, Standard deviation 1.1306810071407891 %) -1.83%; (Thailand/16681/1984, Concentration 99.01 uM, Number of replicates 2.0, Standard deviation 1.1436614778388714 %) -1.38%; (Thailand/16681/1984, Concentration 198.0 uM, Number of replicates 2.0, Standard deviation 0.31245549284811885 %) -1.83%.

Take `Cc1cc(CO)c2cccc(Cc3cccc(C(=O)N[C@H]4C[C@@H](O)C4)c3)c2n1`: the inhibition stood at 6.97% (Thailand/16681/1984, Concentration 49.95 uM, Number of replicates 2.0, Standard deviation 0.3715430142368757 %) and 29.2% (Thailand/16681/1984, Concentration 99.9 uM, Number of replicates 2.0, Standard deviation 0.8666943057865014 %).

Consider `Cc1cc(CO)c2cccc(C[C@H](NC(=O)c3cc(C(F)F)nn3C)C(=O)O)c2n1`, for which the inhibition by setting is: (Thailand/16681/1984, Concentration 49.95 uM, Number of replicates 2.0, Standard deviation 1.4383595761786832 %) 1.98%; (Thailand/16681/1984, Concentration 99.9 uM, Number of replicates 2.0, Standard deviation 0.48778570830386186 %) 5.89%.

Turning to `Cc1nc(N)c2cccc(Cl)c2n1`, the inhibition runs as follows: (Thailand/16681/1984, Concentration 49.95 uM, Number of replicates 2.0, Standard deviation 5.075529174302592 %) -8.29%; (Thailand/16681/1984, Concentration 99.9 uM, Number of replicates 2.0, Standard deviation 2.1313934403537464 %) -8.87%.

On to `COc1ccccc1N1CCN(C(=O)C2CCN(c3ccc(C=O)cc3)CC2)CC1`, for which, under setting [1], the inhibition worked out at 12.1%.

On to `N[C@@H]1CCCC[C@H]1C(=O)Nc1cccc2cccnc12`, for which the inhibition (Thailand/16681/1984, Concentration 49.95 uM, Number of replicates 2.0, Standard deviation 3.2838754106489776 %) was -8.7% and the inhibition (Thailand/16681/1984, Concentration 99.9 uM, Number of replicates 2.0, Standard deviation 3.148144351005342 %) is -7.2%.
